# Data published in paper PMC7862700, “An all-to-all approach to the identification of sequence-specific readers for epigenetic DNA modifications on cytosine”.
# Assays:
# Assay in all cases: DAPPL (digital affinity profiling via proximity ligation, sequencing); 10 mM Tris-HCl pH 7.5, 50 mM NaCl, 1 mM DTT, 4% glycerol, room temperature, 30 min; GST-TFs on glutathione beads, 16-mer random dsDNA library, 0.1% formaldehyde crosslink after washing; high values mean tight binding
# [1] = target: T1, FLI1 (Homo sapiens, UniProt Q01543 1-452); conditions: protein: recombinant; tags: N-terminal GST; dsDNA, one strand shown
# T1 sequence: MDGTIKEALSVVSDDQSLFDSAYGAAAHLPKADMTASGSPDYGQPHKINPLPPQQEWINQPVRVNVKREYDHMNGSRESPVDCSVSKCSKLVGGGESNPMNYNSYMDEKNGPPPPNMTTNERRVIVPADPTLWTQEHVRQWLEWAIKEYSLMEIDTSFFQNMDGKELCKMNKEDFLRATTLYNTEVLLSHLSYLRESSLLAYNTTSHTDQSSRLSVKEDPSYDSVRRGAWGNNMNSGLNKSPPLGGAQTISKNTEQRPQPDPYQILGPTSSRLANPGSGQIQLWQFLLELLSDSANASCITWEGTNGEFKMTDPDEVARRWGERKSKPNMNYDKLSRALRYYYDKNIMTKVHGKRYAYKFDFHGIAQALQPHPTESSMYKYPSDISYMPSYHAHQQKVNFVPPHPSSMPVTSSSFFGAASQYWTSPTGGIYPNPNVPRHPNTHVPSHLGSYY
# In short: (§1)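 Beads coated with glutathione captured GST-fused human transcription factors that had been expressed in yeast, and the factors were then given DNA barcodes and pooled with a tag-only sample. The pools were incubated with 200 nmole of a random double-stranded 16-mer DNA library in Tris/NaCl/DTT/glycerol buffer for 30 min at room temperature, washed, crosslinked with 0.1% formaldehyde and proximity-ligated with BsaI/T4 ligase at 37 °C for 1 h. PCR amplification and Illumina NextSeq500 sequencing came last. Binding signal is each hexamer's read frequency for a factor divided by its frequency for the tag-only sample.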
# [2] = target: T2, ELK1 (Homo sapiens, UniProt P19419 1-428); conditions: protein: recombinant; tags: N-terminal GST; dsDNA, one strand shown
# T2 sequence: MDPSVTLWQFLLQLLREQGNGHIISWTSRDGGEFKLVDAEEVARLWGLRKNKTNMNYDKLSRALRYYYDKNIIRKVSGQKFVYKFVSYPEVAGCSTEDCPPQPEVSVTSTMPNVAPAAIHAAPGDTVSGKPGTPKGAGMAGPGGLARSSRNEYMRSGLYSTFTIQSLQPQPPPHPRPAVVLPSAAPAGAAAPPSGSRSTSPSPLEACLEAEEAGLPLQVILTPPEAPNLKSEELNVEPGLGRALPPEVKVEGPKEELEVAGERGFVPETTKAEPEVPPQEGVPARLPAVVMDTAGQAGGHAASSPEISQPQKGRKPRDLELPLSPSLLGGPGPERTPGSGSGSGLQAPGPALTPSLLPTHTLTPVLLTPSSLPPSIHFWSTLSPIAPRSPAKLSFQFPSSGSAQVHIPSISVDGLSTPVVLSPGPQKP
# In short: as §1
# [3] = target: T3, GABPA (Homo sapiens, UniProt Q06546 1-454); conditions: protein: recombinant; tags: N-terminal GST; dsDNA, one strand shown
# T3 sequence: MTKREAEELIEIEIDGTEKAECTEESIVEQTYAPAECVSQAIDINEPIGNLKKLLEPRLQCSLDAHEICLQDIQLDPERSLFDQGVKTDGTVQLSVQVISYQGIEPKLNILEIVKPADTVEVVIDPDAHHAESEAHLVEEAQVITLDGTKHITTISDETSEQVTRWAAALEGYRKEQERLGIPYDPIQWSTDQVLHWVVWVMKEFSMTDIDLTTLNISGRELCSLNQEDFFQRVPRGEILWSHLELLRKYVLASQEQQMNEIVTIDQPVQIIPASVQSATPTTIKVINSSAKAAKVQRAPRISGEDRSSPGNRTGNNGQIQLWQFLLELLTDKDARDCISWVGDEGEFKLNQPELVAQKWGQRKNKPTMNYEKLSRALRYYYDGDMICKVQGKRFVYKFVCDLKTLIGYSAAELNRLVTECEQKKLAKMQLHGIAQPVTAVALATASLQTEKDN
# In short: as §1
# [4] = target: T4, ERG (Homo sapiens, UniProt P11308 1-479); conditions: protein: recombinant; tags: N-terminal GST; dsDNA, one strand shown
# T4 sequence: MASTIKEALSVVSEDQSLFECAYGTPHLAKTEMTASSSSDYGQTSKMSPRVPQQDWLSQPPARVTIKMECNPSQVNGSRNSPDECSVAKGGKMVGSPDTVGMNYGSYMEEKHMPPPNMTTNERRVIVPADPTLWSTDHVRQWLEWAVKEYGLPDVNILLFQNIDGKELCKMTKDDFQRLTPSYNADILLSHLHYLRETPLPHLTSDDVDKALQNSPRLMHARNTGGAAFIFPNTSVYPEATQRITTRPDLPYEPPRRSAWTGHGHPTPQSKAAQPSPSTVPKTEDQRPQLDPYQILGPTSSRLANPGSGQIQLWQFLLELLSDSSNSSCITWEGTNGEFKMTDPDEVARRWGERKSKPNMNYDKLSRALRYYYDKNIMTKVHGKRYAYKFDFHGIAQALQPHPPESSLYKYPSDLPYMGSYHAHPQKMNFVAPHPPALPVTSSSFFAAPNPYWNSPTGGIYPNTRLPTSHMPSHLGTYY
# In short: as §1
# [5] = target: ELF1 (Homo sapiens, UniProt P32519 1-619); conditions: protein: recombinant; tags: N-terminal GST; dsDNA, one strand shown
# In short: as §1
# [6] = target: T5, EHF (Homo sapiens, UniProt Q9NZC4 1-300); conditions: protein: recombinant; tags: N-terminal GST; dsDNA, one strand shown
# T5 sequence: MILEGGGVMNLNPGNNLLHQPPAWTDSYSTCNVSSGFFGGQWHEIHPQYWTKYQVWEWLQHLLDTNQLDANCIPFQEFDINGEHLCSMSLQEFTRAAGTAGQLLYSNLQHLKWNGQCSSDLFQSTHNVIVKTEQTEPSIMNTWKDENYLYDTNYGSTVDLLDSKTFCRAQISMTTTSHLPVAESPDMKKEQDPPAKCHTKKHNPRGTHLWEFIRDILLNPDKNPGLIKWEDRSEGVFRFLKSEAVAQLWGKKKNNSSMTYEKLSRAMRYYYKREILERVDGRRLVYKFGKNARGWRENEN
# In short: as §1
# [7] = target: SPI1 (Homo sapiens, UniProt P17947 1-270); conditions: protein: recombinant; tags: N-terminal GST; dsDNA, one strand shown
# In short: as §1
# [8] = target: SPIB (Homo sapiens, UniProt Q01892 1-262); conditions: protein: recombinant; tags: N-terminal GST; dsDNA, one strand shown
# In short: as §1
# [9] = target: T6, ELK3 (Homo sapiens, UniProt P41970 1-407); conditions: protein: recombinant; tags: N-terminal GST; dsDNA, one strand shown
# T6 sequence: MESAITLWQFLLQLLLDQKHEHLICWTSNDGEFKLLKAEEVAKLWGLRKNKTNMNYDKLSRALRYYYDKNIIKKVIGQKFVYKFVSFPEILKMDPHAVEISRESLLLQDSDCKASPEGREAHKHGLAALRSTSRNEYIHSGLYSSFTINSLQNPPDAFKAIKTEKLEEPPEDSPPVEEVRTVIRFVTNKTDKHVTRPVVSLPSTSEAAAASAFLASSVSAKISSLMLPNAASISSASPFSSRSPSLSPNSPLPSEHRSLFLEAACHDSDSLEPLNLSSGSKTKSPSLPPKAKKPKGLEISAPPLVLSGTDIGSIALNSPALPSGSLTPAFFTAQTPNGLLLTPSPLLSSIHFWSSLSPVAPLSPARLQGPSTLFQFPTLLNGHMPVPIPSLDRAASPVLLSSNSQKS
# In short: as §1
# [10] = target: T7, FEV (Homo sapiens, UniProt Q99581 1-238); conditions: protein: recombinant; tags: N-terminal GST; dsDNA, one strand shown
# T7 sequence: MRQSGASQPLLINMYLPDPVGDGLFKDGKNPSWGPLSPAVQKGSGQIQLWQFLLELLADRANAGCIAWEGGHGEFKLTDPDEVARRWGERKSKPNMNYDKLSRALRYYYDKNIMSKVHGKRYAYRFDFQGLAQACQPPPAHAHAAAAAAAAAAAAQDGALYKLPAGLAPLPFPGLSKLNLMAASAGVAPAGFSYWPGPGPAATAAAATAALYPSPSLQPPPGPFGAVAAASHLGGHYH
# In short: as §1
# [11] = target: ETV5 (Homo sapiens, UniProt P41161 1-510); conditions: protein: recombinant; tags: N-terminal GST; dsDNA, one strand shown
# In short: as §1
# [12] = target: HSF1 (Homo sapiens, UniProt Q00613 1-529); conditions: protein: recombinant; tags: N-terminal GST; chain copies: 3; dsDNA, one strand shown
# In short: as §1
# [13] = target: T8, SPIC (Homo sapiens, UniProt Q8N5J4 1-248); conditions: protein: recombinant; tags: N-terminal GST; dsDNA, one strand shown
# T8 sequence: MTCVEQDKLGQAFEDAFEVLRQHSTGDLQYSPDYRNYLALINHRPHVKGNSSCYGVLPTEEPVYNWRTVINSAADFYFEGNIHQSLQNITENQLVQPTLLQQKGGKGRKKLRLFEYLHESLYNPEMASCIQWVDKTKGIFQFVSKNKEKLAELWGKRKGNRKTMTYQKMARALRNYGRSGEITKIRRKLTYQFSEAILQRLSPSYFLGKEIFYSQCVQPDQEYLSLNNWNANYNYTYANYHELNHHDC
# In short: as §1
# [14] = target: ELF4 (Homo sapiens, UniProt Q99607 1-663); conditions: protein: recombinant; tags: N-terminal GST; dsDNA, one strand shown
# In short: as §1
# [15] = target: T9, ELK4 (Homo sapiens, UniProt P28324-2 1-405); conditions: protein: recombinant; tags: N-terminal GST; dsDNA, one strand shown
# T9 sequence: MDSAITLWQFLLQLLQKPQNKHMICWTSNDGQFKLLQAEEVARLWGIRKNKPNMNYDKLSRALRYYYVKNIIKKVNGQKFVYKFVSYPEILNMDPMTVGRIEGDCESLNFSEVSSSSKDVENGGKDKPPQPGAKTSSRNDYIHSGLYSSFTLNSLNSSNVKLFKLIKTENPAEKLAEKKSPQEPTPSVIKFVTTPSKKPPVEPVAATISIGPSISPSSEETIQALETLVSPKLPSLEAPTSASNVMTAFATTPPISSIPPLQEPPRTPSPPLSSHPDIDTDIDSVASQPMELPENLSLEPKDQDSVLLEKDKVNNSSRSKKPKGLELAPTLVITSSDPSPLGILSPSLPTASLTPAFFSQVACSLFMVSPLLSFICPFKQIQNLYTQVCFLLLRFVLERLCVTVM
# In short: as §1
# [16] = target: T10, ETV2 (Homo sapiens, UniProt O00321 1-342); conditions: protein: recombinant; tags: N-terminal GST; dsDNA, one strand shown
# T10 sequence: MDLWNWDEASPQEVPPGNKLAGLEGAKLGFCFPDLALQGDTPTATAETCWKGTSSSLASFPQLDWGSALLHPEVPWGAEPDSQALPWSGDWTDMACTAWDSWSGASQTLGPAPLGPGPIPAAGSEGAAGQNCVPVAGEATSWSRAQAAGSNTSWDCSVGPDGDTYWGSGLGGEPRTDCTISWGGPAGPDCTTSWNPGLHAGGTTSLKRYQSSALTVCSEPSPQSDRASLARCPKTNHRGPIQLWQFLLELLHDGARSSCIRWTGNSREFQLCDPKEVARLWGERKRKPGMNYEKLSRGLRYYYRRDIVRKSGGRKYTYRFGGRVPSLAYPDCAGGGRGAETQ
# In short: as §1
# [17] = target: T11, ELF3 (Homo sapiens, UniProt P78545 1-371); conditions: protein: recombinant; tags: N-terminal GST; dsDNA, one strand shown
# T11 sequence: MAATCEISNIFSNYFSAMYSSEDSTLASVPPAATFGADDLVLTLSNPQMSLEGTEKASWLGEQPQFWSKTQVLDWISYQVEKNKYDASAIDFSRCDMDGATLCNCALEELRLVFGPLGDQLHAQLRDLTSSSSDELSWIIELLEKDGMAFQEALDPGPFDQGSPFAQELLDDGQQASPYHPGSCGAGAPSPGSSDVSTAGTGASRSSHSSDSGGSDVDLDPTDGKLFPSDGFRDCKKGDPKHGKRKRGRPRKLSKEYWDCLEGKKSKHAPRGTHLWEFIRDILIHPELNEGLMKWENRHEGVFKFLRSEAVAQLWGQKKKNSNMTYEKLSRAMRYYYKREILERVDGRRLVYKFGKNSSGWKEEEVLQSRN
# In short: as §1
# [18] = target: CRX (Homo sapiens, UniProt O43186 1-299); conditions: protein: recombinant; tags: N-terminal GST; dsDNA, one strand shown
# In short: as §1
# [19] = target: ETV1 (Homo sapiens, UniProt P50549 1-477); conditions: protein: recombinant; tags: N-terminal GST; dsDNA, one strand shown
# In short: as §1
# Chain of ELF1 (P32519 whole entry): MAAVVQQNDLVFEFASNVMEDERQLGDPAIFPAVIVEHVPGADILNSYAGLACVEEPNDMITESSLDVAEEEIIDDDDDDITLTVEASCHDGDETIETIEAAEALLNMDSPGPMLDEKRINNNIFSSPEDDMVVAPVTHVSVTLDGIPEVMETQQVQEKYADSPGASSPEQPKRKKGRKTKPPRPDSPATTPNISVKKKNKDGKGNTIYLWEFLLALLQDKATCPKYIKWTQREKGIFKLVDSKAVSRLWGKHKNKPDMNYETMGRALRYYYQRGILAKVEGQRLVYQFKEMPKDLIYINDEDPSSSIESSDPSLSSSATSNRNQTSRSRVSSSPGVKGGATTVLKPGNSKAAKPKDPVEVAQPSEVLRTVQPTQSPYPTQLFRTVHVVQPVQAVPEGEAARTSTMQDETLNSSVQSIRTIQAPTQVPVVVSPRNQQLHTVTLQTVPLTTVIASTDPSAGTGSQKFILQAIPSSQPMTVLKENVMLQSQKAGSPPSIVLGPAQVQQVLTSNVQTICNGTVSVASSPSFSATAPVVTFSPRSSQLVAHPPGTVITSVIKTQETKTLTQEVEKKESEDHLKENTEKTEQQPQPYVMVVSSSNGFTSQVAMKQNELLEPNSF
# Chain of SPIB (Q01892 whole entry): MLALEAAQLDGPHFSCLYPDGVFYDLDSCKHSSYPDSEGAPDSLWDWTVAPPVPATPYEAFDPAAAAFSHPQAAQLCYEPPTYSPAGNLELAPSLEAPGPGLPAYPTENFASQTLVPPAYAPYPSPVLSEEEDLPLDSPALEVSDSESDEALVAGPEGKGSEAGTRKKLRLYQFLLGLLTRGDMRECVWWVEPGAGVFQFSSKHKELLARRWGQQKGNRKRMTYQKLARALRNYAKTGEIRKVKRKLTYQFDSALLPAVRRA
# Chain of ETV5 (P41161 whole entry): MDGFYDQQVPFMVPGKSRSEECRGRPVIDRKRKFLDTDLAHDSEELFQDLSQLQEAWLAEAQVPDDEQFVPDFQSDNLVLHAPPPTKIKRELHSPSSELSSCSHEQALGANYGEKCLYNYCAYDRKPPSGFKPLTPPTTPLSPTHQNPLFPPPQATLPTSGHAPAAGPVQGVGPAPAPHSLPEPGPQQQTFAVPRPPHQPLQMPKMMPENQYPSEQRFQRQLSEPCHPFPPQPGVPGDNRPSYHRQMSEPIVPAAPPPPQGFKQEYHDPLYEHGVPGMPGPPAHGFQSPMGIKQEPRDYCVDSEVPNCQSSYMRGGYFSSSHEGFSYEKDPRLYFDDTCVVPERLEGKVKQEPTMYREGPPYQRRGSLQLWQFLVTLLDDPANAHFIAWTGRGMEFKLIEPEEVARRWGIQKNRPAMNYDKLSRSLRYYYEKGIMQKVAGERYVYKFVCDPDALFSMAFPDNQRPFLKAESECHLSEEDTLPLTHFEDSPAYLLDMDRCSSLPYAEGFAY
# Chain of HSF1 (Q00613 whole entry): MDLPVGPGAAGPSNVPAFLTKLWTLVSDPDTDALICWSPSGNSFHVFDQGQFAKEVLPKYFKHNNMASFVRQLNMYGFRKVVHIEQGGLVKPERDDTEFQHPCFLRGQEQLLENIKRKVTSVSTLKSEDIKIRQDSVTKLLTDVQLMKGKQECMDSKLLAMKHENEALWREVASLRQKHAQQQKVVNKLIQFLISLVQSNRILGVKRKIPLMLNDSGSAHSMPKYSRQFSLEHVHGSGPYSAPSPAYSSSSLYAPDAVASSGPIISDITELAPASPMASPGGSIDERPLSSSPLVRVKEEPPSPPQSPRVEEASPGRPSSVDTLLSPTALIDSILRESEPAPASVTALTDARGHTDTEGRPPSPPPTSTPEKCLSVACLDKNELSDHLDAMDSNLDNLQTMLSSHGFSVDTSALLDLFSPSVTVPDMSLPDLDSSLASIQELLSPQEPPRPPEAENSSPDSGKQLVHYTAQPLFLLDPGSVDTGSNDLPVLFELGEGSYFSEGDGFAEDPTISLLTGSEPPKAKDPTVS
# Chain of CRX (O43186 whole entry): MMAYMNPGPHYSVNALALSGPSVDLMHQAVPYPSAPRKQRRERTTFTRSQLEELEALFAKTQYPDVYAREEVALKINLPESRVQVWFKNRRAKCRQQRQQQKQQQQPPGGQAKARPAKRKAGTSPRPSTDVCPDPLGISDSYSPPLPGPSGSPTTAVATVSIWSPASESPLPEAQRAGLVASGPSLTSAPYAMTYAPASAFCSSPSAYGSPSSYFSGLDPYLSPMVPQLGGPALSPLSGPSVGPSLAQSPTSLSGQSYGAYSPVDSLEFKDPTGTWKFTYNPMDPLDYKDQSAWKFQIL
# Chain of ELF4 (Q99607 whole entry): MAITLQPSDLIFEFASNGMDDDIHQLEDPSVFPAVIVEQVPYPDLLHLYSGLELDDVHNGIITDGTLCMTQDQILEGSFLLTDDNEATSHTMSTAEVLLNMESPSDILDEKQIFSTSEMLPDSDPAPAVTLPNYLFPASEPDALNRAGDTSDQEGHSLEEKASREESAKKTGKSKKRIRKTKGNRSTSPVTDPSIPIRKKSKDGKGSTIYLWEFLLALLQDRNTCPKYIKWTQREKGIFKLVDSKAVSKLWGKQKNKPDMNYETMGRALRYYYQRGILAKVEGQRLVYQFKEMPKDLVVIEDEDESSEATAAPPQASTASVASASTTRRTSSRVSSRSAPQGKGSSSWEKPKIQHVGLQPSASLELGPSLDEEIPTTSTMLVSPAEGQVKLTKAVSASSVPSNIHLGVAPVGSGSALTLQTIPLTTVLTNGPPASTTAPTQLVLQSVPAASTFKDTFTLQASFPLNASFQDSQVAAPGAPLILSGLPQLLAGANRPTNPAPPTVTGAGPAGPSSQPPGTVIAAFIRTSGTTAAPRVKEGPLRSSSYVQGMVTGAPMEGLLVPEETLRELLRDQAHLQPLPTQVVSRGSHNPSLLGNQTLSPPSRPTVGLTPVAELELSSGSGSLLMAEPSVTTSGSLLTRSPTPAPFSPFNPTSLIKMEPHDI
# Chain of ETV1 (P50549 whole entry): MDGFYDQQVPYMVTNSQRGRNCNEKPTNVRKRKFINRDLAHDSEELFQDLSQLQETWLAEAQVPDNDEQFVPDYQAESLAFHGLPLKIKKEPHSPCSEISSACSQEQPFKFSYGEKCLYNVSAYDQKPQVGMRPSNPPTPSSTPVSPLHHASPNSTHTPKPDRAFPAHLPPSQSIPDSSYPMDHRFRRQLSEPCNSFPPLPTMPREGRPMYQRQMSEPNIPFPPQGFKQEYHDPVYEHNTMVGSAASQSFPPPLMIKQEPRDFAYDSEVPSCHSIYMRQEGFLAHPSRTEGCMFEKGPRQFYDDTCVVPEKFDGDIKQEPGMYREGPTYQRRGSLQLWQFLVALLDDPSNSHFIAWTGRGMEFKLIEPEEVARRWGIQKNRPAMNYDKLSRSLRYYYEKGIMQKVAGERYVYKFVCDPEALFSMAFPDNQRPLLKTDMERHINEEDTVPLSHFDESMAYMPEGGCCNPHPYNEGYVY
sequence,measurement,setting,value
TAATTA,binding signal,[1],"1.24 fold enrichment (6-mer frequency, TF over GST control)"
same,binding signal,[2],"1.2 fold enrichment (6-mer frequency, TF over GST control)"
same,binding signal,[3],"1.23 fold enrichment (6-mer frequency, TF over GST control)"
same,binding signal,[4],"1.3 fold enrichment (6-mer frequency, TF over GST control)"
same,binding signal,[5],"1.3 fold enrichment (6-mer frequency, TF over GST control)"
same,binding signal,[6],"1.22 fold enrichment (6-mer frequency, TF over GST control)"
same,binding signal,[7],"1.25 fold enrichment (6-mer frequency, TF over GST control)"
same,binding signal,[8],"1.27 fold enrichment (6-mer frequency, TF over GST control)"
same,binding signal,[9],"1.24 fold enrichment (6-mer frequency, TF over GST control)"
same,binding signal,[10],"1.22 fold enrichment (6-mer frequency, TF over GST control)"
same,binding signal,[11],"1.31 fold enrichment (6-mer frequency, TF over GST control)"
same,binding signal,[12],"1.81 fold enrichment (6-mer frequency, TF over GST control)"
same,binding signal,[13],"1.4 fold enrichment (6-mer frequency, TF over GST control)"
same,binding signal,[14],"1.23 fold enrichment (6-mer frequency, TF over GST control)"
same,binding signal,[15],"1.17 fold enrichment (6-mer frequency, TF over GST control)"
same,binding signal,[16],"1.35 fold enrichment (6-mer frequency, TF over GST control)"
same,binding signal,[17],"1.3 fold enrichment (6-mer frequency, TF over GST control)"
same,binding signal,[18],"2.74 fold enrichment (6-mer frequency, TF over GST control)"
same,binding signal,[19],"1.33 fold enrichment (6-mer frequency, TF over GST control)"
